Among all 410,000 compounds or so, about 6,400 (1.6%) were called active. Inconclusive results (about 20%) are left out. Calls come from the whole dose curve; as a rule, active = well fitted inhibition curve with a large enough effect; inconclusive = small, poorly fitted or top-dose-only effect; inactive = no such curve, though single readings can be large or run the other way. The list comes from a sample in which actives are over-represented; it also holds similar structures and randomly drawn compounds. Entries that show only a call come without a potency.

Experimental findings from PubChem BioAssay AID624417 (National Center for Advancing Translational Sciences (NCATS), 2012) are described below.
Potency is the fitted concentration of half-maximal effect.

Glucagon-like peptide 1 receptor (Homo sapiens), sequence (P43220 whole entry, looked up): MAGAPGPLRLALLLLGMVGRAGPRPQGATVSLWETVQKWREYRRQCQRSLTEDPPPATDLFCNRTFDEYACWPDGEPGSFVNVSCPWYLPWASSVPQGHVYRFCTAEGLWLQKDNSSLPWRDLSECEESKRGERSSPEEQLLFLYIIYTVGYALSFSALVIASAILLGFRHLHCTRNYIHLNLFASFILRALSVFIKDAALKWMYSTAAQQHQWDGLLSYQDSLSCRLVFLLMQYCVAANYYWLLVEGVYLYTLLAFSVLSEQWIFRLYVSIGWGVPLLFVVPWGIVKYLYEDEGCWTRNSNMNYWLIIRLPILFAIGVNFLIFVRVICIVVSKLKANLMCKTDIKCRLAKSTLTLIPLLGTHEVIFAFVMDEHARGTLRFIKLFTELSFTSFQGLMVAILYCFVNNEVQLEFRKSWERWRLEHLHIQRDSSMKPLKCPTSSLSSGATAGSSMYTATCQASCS

The target in the experiment is Glucagon-like peptide 1 receptor (Homo sapiens) (UniProt P43220). The experiment can be described thus: qHTS of GLP-1 Receptor Inverse Agonists (Inhibition Mode). Note: nearly all actives have a fitted effect of over 55% in size. The note with it: HEK293 GLP-1R CRE-luciferase, luminescence, 24 h, GLP-1R form is constitutively active; series mostly up to 38.3 µM. The method in brief:
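Cells are plated, allowed 12 hours at 37 deg C, then treated with compounds for 24 hr before luciferase detection reagent is added and luminescence is read after 12 min at room temperature. The HEK293 line carries constitutively active GLP-1R with a cAMP-responsive reporter.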
Background: Quantitative high-throughput screening tests each substance at several concentrations.
Turning to `CN(C)C(CNC(=O)c1cccc(S(=O)(=O)N2CCc3ccccc3C2)c1)c1ccccc1` (stereo not given), the Potency result is “inactive”.

Regarding `CCCCOc1ccc(CSC(=N)N)cc1[N+](=O)[O-]`, the Potency entry was “inactive”.

In the case of `CCOC(=O)C1(CCOC)CCN(Cc2ccc(C(=O)OC)cc2)CC1`, the Potency result was “inactive”.

Take `Cc1ccc2cccc([N+](=O)[O-])c2n1`: the Potency result is “inactive”.

Regarding `CC1CCCCN1C(=S)NCc1ccccc1` (stereo not given), the Potency result is “inactive”.

Consider `CN(C(=O)COC(=O)CNC(=O)C12CC3CC(CC(C3)C1)C2)c1ccccc1`, for which the Potency entry was “inactive”.

For the compound `CC(=O)N1CCN(Cc2cc(=O)oc3cc(C)ccc23)CC1`, the Potency result is “inactive”.

For the compound `S=C(Nc1ccc(Cl)cc1Cl)N1CCCC1`, the Potency entry was “inactive”.

With `C=C1C(=O)[C@]23C[C@H]1CCC2[C@@]1(C)C(C[C@@H]3O)[C@](C)(C(=O)O)CC[C@@H]1O` (stereo not given in full), the Potency result was “inactive”.

On to `Cc1ccc(S(=O)(=O)N2C[C@@H](C)[C@]3(C2)[C@H](O)[C@H](OC(=O)NCc2ccccc2)C[C@H]2C(=O)N(c4ccccc4)C(=O)[C@H]23)cc1`, for which the Potency result is “inactive”.

On to `COc1ccc(Cl)cc1NC(=O)CN(C)C(=O)c1cc2ccccc2cc1OC`, for which the Potency is 10 µM (active).

In the case of `Cc1nnc(NCCO)c2ccccc12`, the Potency result is “inactive”.

For the compound `CC1(Oc2ccc(Cl)cc2)CCN(Cc2csc3ccccc23)C1` (stereo not given), the Potency result is “inactive”.

Take `OCCNc1nc(Nc2ccc(Cl)c(Cl)c2)nc2ccccc12`: the Potency was 3.98 µM (active).

For `Cc1ccc(C)c(NC(=S)NNC(=S)Nc2ccc(C(C)C)cc2)c1`, the Potency was 3.55 µM (active).

`CCOc1ccc(S(=O)(=O)N(CC(=O)NCC(F)(F)F)Cc2ccco2)cc1`: the Potency entry was “inactive”.

`CN1CCN(C(=O)c2ccc(NC(=O)c3ccc(Br)o3)cc2)CC1`: the Potency result is “inactive”.

Regarding `CCC(C)CN1C(=O)CN(S(C)(=O)=O)CC1(C)C(=O)Nc1ccc2c(c1)OCCO2` (stereo not given), the Potency entry is “inactive”.

Consider `CCOc1ccc(S(=O)(=O)Nc2ccc(C(=O)NCCCN3CCCC3=O)cc2)cc1`, for which the Potency entry was “inactive”.

For `COCCNc1ncnc2c1ncn2[C@H]1CN(Cc2ccc(OC)cc2)C[C@@H](CO)O1`, the Potency result was “inactive”.

`CC(=O)Oc1cc2c(C(=O)NCCN3CCOCC3)c(C)oc2c2ccccc12`: the Potency was 10 µM (active).

On to `Cc1ccc(Cn2cc(CN3CC(N4CCN(C)CC4)CS3(=O)=O)nn2)cc1` (stereo not given), for which the Potency entry is “inactive”.

Regarding `Cn1c(NCc2cccnc2)nc2cc(-c3ccc(F)cc3)sc2c1=O`, the Potency result was “inactive”.

On to `Cc1ccc(S(=O)(=O)NCCC(=O)Nc2ccc(C)c(Cl)c2)cc1C`, for which the Potency is 7.08 µM (active).

Turning to `Cc1ccc(-c2noc(CC(c3ccccc3)c3ccccc3)n2)cc1`, the Potency was 5.62 µM (active).

For `CCCNC(=O)C1(C)CCN1C(=O)C1(c2ccccc2)CC1` (stereo not given), the Potency result was “inactive”.

As for `c1ccc2c(c1)nnn2-c1ccncc1`, the Potency result is “inactive”.

`COCCNc1nc(NCc2ccc(NC(C)=O)cc2)c2sccc2n1`: the Potency result is “inactive”.

For `O=[N+]([O-])c1ccc(CN2CC(N3CC=CC3)CS2(=O)=O)cc1` (stereo not given), the Potency result was “inactive”.

As for `CNS(=O)(=O)c1cccc(C(=O)NCC2CCCCC2)c1`, the Potency entry is “inactive”.

As to `CN(C)CCCNC(=S)N1CCC(c2nc3ccccc3[nH]2)CC1`, the Potency entry is “inactive”.

For the compound `CCCCNC(=O)N(O)C1N(/N=C/c2ccccc2O)C(=S)SC1(C)C` (stereo not given), the Potency is 11.2 µM (active).

Consider `COc1cccc(NC(=O)CN2CCN(c3nc(-c4cccc(OC)c4)cs3)CC2)c1`, for which the Potency was 10 µM (active).

On to `CC(=O)c1ccc(NC(=O)CCc2nc(-c3ccc(C)cc3)no2)cc1`, for which the Potency entry is “inactive”.

With `O=C(O)c1cccc(N=NN2CCCCCC2)c1`, the Potency is 3.55 µM (active).

In the case of `CCCNC(=O)C1(C)CCCN(C(=O)c2cccc(OC(C)=O)c2C)C1` (stereo not given), the Potency result was “inactive”.

On to `CCc1noc(C)c1C(=O)Nc1nc2ccc(OC)cc2s1`, for which the Potency entry is “inactive”.

As to `CC1CN(C(=O)c2cccc(NS(=O)(=O)c3ccc(Br)cc3)c2)CC(C)O1` (stereo not given), the Potency entry was “inactive”.

For `Cc1ccc(C2(c3ccc(C)cc3)NC(=O)N(Cc3c(C)noc3C)C2=O)cc1`, the Potency was 10 µM (active).

`C=CC[C@@H](CC(=O)N[C@@H](CO)Cc1ccccc1)C(=O)N[C@H](COC(=O)[C@H](CC=C)CC(=O)OC(C)(C)C)Cc1ccccc1`: the Potency result was “inactive”.

On to `COc1cc2c(=O)n(C)c3ccccc3c2cc1OC`, for which the Potency result is “inactive”.

Consider `CCC1=Nc2cc(C(=O)NCC(C)c3ccccc3)ccc2Sc2ccc(C)cc21` (stereo not given), for which the Potency is 5.01 µM (active).

Turning to `COc1ccc(C2CC(=O)NC(=O)C2)cc1`, the Potency entry was “inactive”.

Consider `COc1ccc(C(CNC(=O)CSc2ccccc2)N2CCOCC2)cc1` (stereo not given), for which the Potency entry is “inactive”.

Regarding `CC(=O)N1Cc2cc(C(=O)NCc3cccc(F)c3)nc(-c3cccc(C4=CCCCC4)c3)c2[C@H]1CCO`, the Potency result was “inactive”.

Take `COc1cc(C=C(OC(C)=O)c2ccc3c(c2)OCO3)cc(OC)c1OC`: the Potency entry is “inactive”.

For the compound `CCCS(=O)(=O)NC(=O)C1(C)CCCN(C(=O)c2cccs2)C1` (stereo not given), the Potency entry is “inactive”.

With `O=C(COc1ccc(S(=O)(=O)N2CCCC2)cc1[N+](=O)[O-])N1CCCCC1`, the Potency result was “inactive”.

For the compound `O=S(=O)(CCc1nc2ccccc2o1)c1ccc(Cl)cc1`, the Potency entry was “inactive”.

For `O=C(NNC(=O)C1CCC1)c1ccccc1`, the Potency entry was “inactive”.

For the compound `Cc1cccc(C(=O)NC(=S)N(C)C2CCCCC2)c1`, the Potency entry is “inactive”.

With `O=[N+]([O-])c1ccc(CN2CC(N3CCC(c4ccccc4)CC3)CS2(=O)=O)cc1` (stereo not given), the Potency entry was “inactive”.

Take `COc1nc(NC2CCCCC2)nc(N2CCCCCC2)n1`: the Potency was 5.01 µM (active).

For `O=C(COc1ccc(S(=O)(=O)Nc2cccc(C(F)(F)F)c2)cc1)N1CCOCC1`, the Potency entry is “inactive”.

With `O=C(NNc1ccccc1Cl)C(O)(c1cccc(C(F)(F)F)c1)c1cccc(C(F)(F)F)c1`, the Potency is 3.98 µM (active).

On to `CCOC(=O)C1CCc2nc3ccccc3c(=O)n21` (stereo not given), for which the Potency result is “inactive”.

As to `CC(C)N(C(=O)[C@H]1C[C@H](CC(=O)NCCC2=CCCCC2)C(=O)N2CCc3c([nH]c4cc(CCC(=O)N(C)C)ccc34)[C@]12C)C(C)C`, the Potency result was “inactive”.

For `COc1cc(C(O)c2nc(-c3cnn(C)c3)cs2)ccc1F` (stereo not given), the Potency entry was “inactive”.

For the compound `CCc1cccc(C)c1NS(=O)(=O)c1ccc(-c2cc(C)no2)s1`, the Potency result was “inactive”.

For `C[C@H]1CN([C@@H](C)CO)C(=O)CCCn2cc(nn2)CO[C@@H]1CN(C)C(=O)Nc1ccccc1`, the Potency result is “inactive”.

As for `CCN(CC(=O)Nc1cc(Cl)ccc1C)C(=O)CSCc1ccccc1`, the Potency is 12.6 µM (active).

As to `CCOC(=O)C1=C(C)Nc2nc3ccccc3n2C1c1cccs1` (stereo not given), the Potency entry was “inactive”.

In the case of `CCCCCCN1C[C@@H](O)[C@H](n2cc(COC(=O)c3ccccc3)nn2)C[C@@H]1c1ccc(Cl)cc1`, the Potency result is “inactive”.

For `CCOC(=O)C1CCCN(C(=O)c2cc(-c3cccs3)oc2C)CC1` (stereo not given), the Potency entry is “inactive”.

Take `O=C(CSc1nc(Nc2ccccc2)nc(N2CCOCC2)n1)Nc1cc(Cl)ccc1O`: the Potency was 5.62 µM (active).

As to `CC(C)(C)OC(=O)N1CCN(C(=O)c2[nH]c(C(F)(F)F)nc2-c2ccccc2)CC1`, the Potency result is “inactive”.

For the compound `COCCNc1nc(Nc2ccccc2Cl)c2sc(-c3ccccc3)cc2n1`, the Potency entry was “inactive”.

On to `Cc1ccn(CC(=O)NC2CCCN(Cc3ccccc3F)C2)n1` (stereo not given), for which the Potency entry is “inactive”.

For `CCC(=O)c1ccc(OCC(=O)N(CC)CC2COc3ccccc3O2)cc1` (stereo not given), the Potency result is “inactive”.

`CCn1c(SCC(=O)NC2CCCC2)nnc1-c1ccoc1C`: the Potency entry was “inactive”.

Take `CC(C)CC1C(=O)N(Cc2cn(CC3CCCCC3)nn2)CCS(=O)(=O)N1Cc1ccc(-c2ccc(Cl)cc2)cc1` (stereo not given): the Potency result was “inactive”.

On to `COc1cc(OC)cc(C(=O)NC2CCN(C(=O)N3c4ccccc4Sc4ccccc43)CC2)c1`, for which the Potency is 10 µM (active).

In the case of `O=C(/C=C/[C@H]1O[C@@H](n2ccc(=O)[nH]c2=O)[C@H](O)[C@@H]1O)NCc1ccccn1`, the Potency result was “inactive”.

As for `COc1cc(C(=O)N2CCOC23CCN(Cc2ccccc2)CC3)cc(OC)c1OC`, the Potency entry was “inactive”.

Consider `O=C(C(=O)N1CCC(c2ccccc2)CC1)c1ccccc1`, for which the Potency entry was “inactive”.

As to `O=C(/C=C/c1ccc(F)cc1)Nc1cccc(S(=O)(=O)Nc2cccc(C(F)(F)F)c2)c1`, the Potency result is “inactive”.

Consider `Cc1ccccc1-c1ccc2c(c1)O[C@@H](CN(C)Cc1ccc(C(=O)O)cc1)[C@@H](C)CN([C@H](C)CO)S2(=O)=O`, for which the Potency result is “inactive”.

Take `Cc1nc(Nc2ccc3c(c2)OCCO3)c2nnn(Cc3ccccc3Cl)c2n1`: the Potency is 3.55 µM (active).

For the compound `CCc1nnc(NC(=O)c2ccco2)s1`, the Potency entry was “inactive”.

For `CC(C)CN1C(=O)CN(S(C)(=O)=O)CC1(C)C(=O)NCc1ccccc1` (stereo not given), the Potency result is “inactive”.

`Cc1c(NC(=O)CSc2nnnn2-c2ccc(C(=O)O)cc2)c(=O)n(-c2ccccc2)n1C`: the Potency result was “inactive”.

Turning to `COc1ccc(N2CCN(S(=O)(=O)c3cc(Br)cnc3N)CC2)cc1`, the Potency result is “inactive”.

In the case of `COc1ccc(CN(C)C(=S)Nc2ccc(Cl)cc2Cl)cc1`, the Potency is 7.08 µM (active).

Take `C[C@@H]1CN([C@@H](C)CO)C(=O)CCCn2cc(nn2)CO[C@H]1CN(C)S(=O)(=O)c1ccc(-n2cccn2)cc1`: the Potency entry was “inactive”.

Take `c1ccc(Nc2nc(N3CCOCC3)c3ccccc3n2)cc1`: the Potency is 10 µM (active).

As to `COc1ccc(C(CNC(=O)c2ccc(S(=O)(=O)Nc3ccccc3F)cc2)N(C)C)cc1` (stereo not given), the Potency result was “inactive”.

With `COc1ccc(CN2C[C@H]3CON(C)[C@H]3C[C@H]2c2ccc(-c3cccc(F)c3)cc2)cc1`, the Potency entry is “inactive”.

As for `CCCNc1ncnc2c1c(-c1ccccc1)cn2-c1ccc(OCC)cc1`, the Potency is 3.16 µM (active).

As for `CCc1ccccc1NC(=O)c1cnn(-c2ccc(F)cc2)c1C1CCNCC1`, the Potency entry is “inactive”.

On to `Cc1cc(OCC(=O)Nc2nccs2)c2c(C)c(C)c(=O)oc2c1`, for which the Potency entry was “inactive”.
